Sampled rows, rich in hits. Any-hit rate of the full collection: about 3.4%.
GBA activity: Glucocerebrosidase; Lysosomal acid glucosylceramidase (Homo sapiens), P04062; purified enzyme, resorufin glucoside fluorescence (screen aimed at inhibitors), 20 min; Potency, µM; 1.1% of 48,000 active; AID 360, 2006; in the data active = potency below about 15 µM; inconclusive = mostly about 16 µM to 33 µM;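 note: the screen sought inhibitors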
Target sequence (P04062 whole entry, looked up): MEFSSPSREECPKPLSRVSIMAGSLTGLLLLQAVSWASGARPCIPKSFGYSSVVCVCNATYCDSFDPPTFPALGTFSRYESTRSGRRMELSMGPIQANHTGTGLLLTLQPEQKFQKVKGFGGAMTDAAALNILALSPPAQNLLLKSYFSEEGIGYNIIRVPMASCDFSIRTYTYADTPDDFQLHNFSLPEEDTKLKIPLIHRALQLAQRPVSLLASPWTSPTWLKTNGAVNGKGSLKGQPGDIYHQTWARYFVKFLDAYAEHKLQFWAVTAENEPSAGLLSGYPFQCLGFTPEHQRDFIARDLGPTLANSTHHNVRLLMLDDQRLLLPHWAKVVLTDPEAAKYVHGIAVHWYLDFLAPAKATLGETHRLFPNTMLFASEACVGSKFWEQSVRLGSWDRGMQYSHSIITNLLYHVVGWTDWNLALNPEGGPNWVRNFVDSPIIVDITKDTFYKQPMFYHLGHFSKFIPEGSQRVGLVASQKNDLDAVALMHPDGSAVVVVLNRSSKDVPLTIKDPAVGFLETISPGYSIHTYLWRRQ
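Compounds titrated against 0.2 nM normal enzyme, 30 uM resorufin beta-D-glucopyranoside substrate, citrate/phosphate buffer with taurocholate and tween-20, pH 5.9. Reaction ran 20 min at room temperature; fluorescence (Ex 548/Em 600) gave AC50.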
FLuc inh: qHTS Assay for Inhibitors of Firefly Luciferase. purified firefly luciferase, luminescence, 8 min. Potency, µM (titrated, usually from 57.1 µM), for inactives: top-dose activity change, negative = inhibition, hits mostly inhibitors. 2.2% of 72,000 active; active = well fitted inhibition curve with a large enough effect; inconclusive = small, poorly fitted or top-dose-only effect; note: % is set by controls: 0 for no effect and ±100 for the full control effect; nearly all actives have a fitted effect of over 40% in size
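Titration-based qHTS; buffer 50 mM imidazole pH 7.2, 50 mM KCl, 7 mM MgCl2, 10 uM ATP, 0.01% Tween 20, 0.05% BSA; luciferase/luciferin detector mix added after compound; 8 min, ambient; luminescence.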
PK Bst: Pyruvate Kinase | purified pyruvate kinase, luminescence ATP production; ribose 5-phosphate activator present at AC10 | Potency, µM | 1.2% of 51,000 active; in the data active = potency below about 11 µM; inconclusive = mostly about 12 µM to 25 µM;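 the screen sought inhibitors and activators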;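 note: scaled between full activation by ribose 5 phosphate and full inhibition by luteolin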
Active calls of the source: *; i = inactive; ? = inconclusive; nt = no result shown; [ ] = remark or other dose. Potency is the fitted concentration of half-maximal effect.

SMILES | GBA activity | FLuc inh | PK Bst
COc1ccc2c(=O)c(-c3nc(C)cs3)coc2c1 | nt | 2µM* | 4.15*
COc1cccc2c1C(=N)c1c(O)c3c(c(O)c1C2=O)C[C@](O)(C(C)=O)C[C@@H]3O[C@H]1C[C@H](N)[C@@H](O)[C@H](C)O1 | nt | -20.1%[11.4 µM] | nt
CCC(=O)Nc1cccc(-c2cn3ccsc3n2)c1 | >76.9 | ? | i
COc1ccc(NS(=O)(=O)c2cccc3cccnc23)cc1 | >76.9 | -3.0% | 2.61*
Cc1ccc2cc(C(c3nnnn3CC3CCCO3)N3CCCC4(CCCCC4)C3)c(=O)[nH]c2c1 (configuration not stated) | 10.1* | -4.7% | >57
CC(=O)Nc1cccc(C(=O)Nc2ccccc2C(=O)O)c1 | >76.9 | -16.9% | >57
Cn1c(=O)cc(N2CCc3ccccc32)[nH]c1=O | nt | -16.2% | nt
CCCS(=O)(=O)NCCc1csc(-c2cccnc2)n1 | nt | -0.6% | nt
O=C(Nc1cccc(F)c1)N1CC[C@@]2(CCCN(C(=O)c3csnn3)C2)C1 | nt | 0.3%[11.4 µM] | nt
Cc1ccc(-n2sc3ccccc3c2=O)cc1S(=O)(=O)N1CCCCC1 | nt | 15.8µM* | >11.4
Cc1ccc(NC(=O)c2cccs2)cc1NC(=O)c1ccco1 | >76.9 | -14.0% | >57
COc1ccc(-n2c(SCC(=O)NCC3CCCO3)nc3n[nH]c(C)c3c2=N)cc1 (configuration not stated) | >76.9 | -1.1% | >57
CN1CCN(c2ncc3nc(-c4cn(C)c5ccccc45)c(=O)n(CCC#N)c3n2)CC1 | nt | 0.6%[11.4 µM] | nt
c1ccc(-c2cnc(-c3ccc(-c4ncc(-c5ccccc5)o4)cc3)o2)cc1 | nt | 0.6%[11.4 µM] | nt
C/C(=C\C(=O)Nc1cc(C)on1)c1ccccc1 | nt | -20.1% | nt
Cn1cccc1C(=O)OCC(=O)c1cc2ccccc2o1 | >76.9 | 25.1µM* | >57
CN(C)Cc1nsc(N(C)C)n1 | nt | -0.2%[11.4 µM] | nt
Cc1ccc(/C=N/n2nnnc2N)o1 | nt | -1.6%[25.5 µM] | >25.6
Nc1nc(CN2CCN(c3ccccn3)CC2)nc(Nc2ccc(Cl)cc2)n1 | i | 1.0% | >11.4
CCOc1ccc(-c2nc(-c3ccc(OC)cc3)no2)cc1OCC | >76.9 | -7.6% | >57
COc1ccc(C(=O)c2oc3ccccc3c2N)cc1 | >76.9 | -22.0% | ?
COc1ccc(NC(=O)N2CC[C@@]3(CCCN(C(C)=O)C3)C2)cc1 | nt | 2.3%[11.4 µM] | nt
CC(=O)NCCN=C(C)c1sc2ccccc2c1O | >76.9 | -23.3% | >11.4
CCOC(=O)CSc1nc(-c2ccncc2)ccc1C#N | nt | 7.94µM* | i
COc1ccc(-c2nc3cnc(OC)nc3n(C[C@H]3CCCO3)c2=O)cc1 | nt | 0.7%[11.4 µM] | nt
SMILES | GBA activity | FLuc inh | PK Bst
CN(C)CC(O)COc1cccc(OCC(O)CN(C)C)c1 (configuration not stated) | nt | 1.6%[25.5 µM] | >11.4
Nc1nc(-c2ccc(Br)cc2)cs1 | >76.9 | 12.6µM* | i
O=C(O)CCc1nc(-c2ccccc2-n2cccc2)no1 | nt | 1.6%[11.4 µM] | nt
COc1ccc(C(=O)Nc2nc3ccccc3[nH]2)cc1OC | >76.9 | 25.1µM* | i
CCSc1nnc(NC(=O)c2cc(C)oc2C)s1 | 10.9* | -5.5% | >57
Cc1ccc(S(=O)(=O)N2CCOCC2)cc1C(=O)Nc1ccc(-c2cn3ccsc3n2)cc1 | nt | -6.1% | nt
O=C(/C=C/Nc1cccc(O)c1)c1ccccc1 | nt | 2µM* | nt
CNC(=O)c1cc(C)c(-c2ccccc2)s1 | >76.9 | -2.7% | nt
COc1ccc(-c2cc(C(=O)Nc3cnn(Cc4ccccc4C)c3)no2)cc1OC | >76.9 | -2.3% | >57
CCOC(=O)C1[C@H]2C(=O)N(C(C)c3ccc(OC)cc3)C[C@]23C=C[C@H]1O3 (some centres not stated) | >76.9 | 1.8% | i
CN(CC(=O)NC1CCCCCCC1)S(=O)(=O)c1cccc2cccnc12 | nt | 2.8% | nt
O=C(Nc1nc(-c2ccccc2)cs1)C1CCCO1 (configuration not stated) | >76.9 | -23.9% | >11.4
O=C(Nc1nc2c(s1)CCCC2)c1ccc(Br)o1 | nt | 6.31µM* | nt
CC(=O)Oc1ccc(/C=C\C(=O)C[C@@H]2O[C@@H](Oc3cc(OC(C)=O)c4c(c3)O[C@@H](c3ccc(OC(C)=O)cc3)CC4=O)[C@H](OC(C)=O)[C@H](OC(C)=O)[C@@H]2OC(C)=O)cc1 | nt | 3.9%[11.4 µM] | nt
CC(C)CC(=O)Nc1ccc2oc(-c3cccnc3)nc2c1 | nt | 12.6µM* | nt
Cc1cc(N2CCOCC2)nc2ccc(NC(=O)C3CCC(C)CC3)cc12 (configuration not stated) | 0.0606* | -1.8% | >57
COc1cccc(C(=O)Nc2cnc(NC(=O)c3ccco3)cc2C)c1 | >76.9 | -4.1% | >57
N#CCCn1c(=O)c(-c2ccc(Cl)cc2)nc2cnc(Oc3ccccc3)nc21 | nt | 2.6%[11.4 µM] | nt
Cc1ccc(-n2c(SCC(=O)NCC3CCCO3)nc3n[nH]c(C)c3c2=N)cc1Cl (configuration not stated) | 14.2* | 7.2% | >57
COc1cccc(N2CCN(Cc3nc(N)nc(Nc4ccccc4)n3)CC2)c1 | 2.91* | 5.8% | >57
COC(=O)C1C(=O)c2c([nH]c(C(=O)OC3CCCCC3)c2C)CC1C (configuration not stated) | nt | 1µM* | nt
O=C1[C@@H]2[C@H]3[C@H](O)[C@H](O)C/C(=N/OCc4ccccc4)[C@@H]3CC[C@H]2C(=O)N1c1ccc(F)cc1F | nt | -1.1%[11.4 µM] | nt
COC(=O)Cc1c(C)nc2nc(-c3ccccc3)[nH]n2c1=O | ? | 25.1µM* | nt
CC(C)[C@H](CO)Nc1nc(Nc2cccc(Cl)c2)c2ncn(C(C)C)c2n1 | nt | 1.8% | nt
COc1ccc(-n2c(=O)c(-c3ccccc3)nc3cncnc32)cc1 | nt | 0.1%[11.4 µM] | nt
SMILES | GBA activity | FLuc inh | PK Bst
CCOCC(=O)Nc1nc2ccc(S(C)(=O)=O)cc2s1 | >76.9 | -0.9% | >57
O=C(Nc1cccc(-c2nc3cccnc3s2)c1)c1ccco1 | >76.9 | 20µM* | ?
Clc1ccc(-n2ncc3c(NCC4CCCO4)ncnc32)cc1 (configuration not stated) | nt | 5.01µM* | nt
Cc1cccc(CNc2cc(-c3cccc(C#N)c3)ncn2)c1 | nt | 2.5%[2.29 µM] | nt
CCOc1ccc(Nc2ncnc3c2cnn3-c2ccccc2)cc1 | nt | 2.6% | nt
CC(=O)c1ccc(NC(=O)c2ccn[nH]2)cc1 | >76.9 | 25.1µM* | nt
Cc1nc2cnc(N3CCNCC3)nc2n(C2CC2)c1=O | nt | 1.2%[11.4 µM] | nt
O=C1CCCC/C1=C\Nc1ccc(O)cc1 | >76.9 | -3.1% | >11.4
COC(=O)Cc1c(C)c2ccc(OCC(C)=O)c(C)c2oc1=O | >76.9 | -2.3% | >57
CC(C)=CCNc1ncnc2c1c(C#N)cn2[C@H]1O[C@@H](CO)[C@@H](O)[C@@H]1O | nt | 4.5%[11.4 µM] | nt
Cc1ccc(C(=O)/C=C/Nc2cccc(O)c2)cc1 | nt | 2.51µM* | 1.26*
COCn1c(-c2cccc(Br)c2)nc2ccccc21 | nt | -27.1% | nt
COc1ccc(N2CCN(C(=O)CSc3ncccc3-c3nc4ccccc4[nH]3)CC2)cc1 | >76.9 | 12.6µM* | nt
Cc1cc(C)n(-c2ccc(C(=O)Nc3sccc3C(N)=O)cc2)n1 | 14.9* | -28.8% | i
O=S(=O)(c1ccccc1)N1CCC2(CCN(c3cccc(-c4ccccc4)c3)CC2)CC1 | nt | 0.7%[11.4 µM] | nt
O=C1[C@H]2[C@H]3[C@H](O)[C@H](O)C/C(=N/OC[C@@H](O)COCc4ccco4)[C@@H]3CC[C@@H]2C(=O)N1Cc1ccc2c(c1)OCO2 | nt | 1.6%[11.4 µM] | nt
COCC(=O)N1CCC[C@@]2(CCN(Cc3cc(C(F)(F)F)cc(C(F)(F)F)c3)C2)C1 | nt | -0.9%[11.4 µM] | nt
Cc1cc(N2CCC(C)CC2)n2nc(C)c(-c3ccccc3)c2n1 | >76.9 | 2.3% | >57
COc1ccc(-n2c(=O)c(C)nc3cnc(Oc4cccc(Cl)c4)nc32)cc1 | nt | 0.5%[11.4 µM] | nt
COc1ccccc1OCc1ccc(C(=O)Nc2ccncc2)o1 | 13.2* | -2.8% | >57
Cc1cc(C)n(-c2ccc(C(=O)Nc3ccc4c(c3)OCCO4)cc2)n1 | ? | 12.6µM* | i
